Screens from PubChem BioAssay.
Shown are actives, neighbours in structure and some others; about 11% of the full set was active somewhere.
Luciferase inh: Firefly luciferase inhibition profiling of diverse chemical library using quantitative high-throughput screening; AID 1347043, 2019; Luciferin 4-monooxygenase (Photinus pyralis), P08659; Potency, µM (titrated, usually from 115 µM), hits mostly inhibitors; hit rate 2.5% among 76,000; purified P. pyralis luciferase, luminescence, biochemical; note: nearly all actives have a fitted effect of over 65% in size
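Cell-free enzyme assay, 10nM P. pyralis luciferase, luciferin and ATP each at 10uM. Inhibition profiled over a 6-point titration, read as luminescence.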
HEK293 tox: Cytotoxic Profiling in HEK 293 Cell Line of Diverse Libraries Using Quantitative High-Throughput Screening. HEK 293 viability, ATP luminescence (CellTiter-Glo), 48-72 h. Potency, µM (top dose mostly 115 µM), for inactives: at the top dose activity change, negative = cytotoxicity, usual class: inhibitors. hit rate 6.6% among 94,000; note: nearly all actives have a fitted effect of over 60% in size
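Cytotoxicity was scored by loss of ATP-coupled luminescence (CellTiter-Glo) in HEK 293 cells. Compound treatment ran 48 or 72 hr at 37 degree Celsius, 5% CO2, 95% humidity.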
NPR1 antag: Natriuretic polypeptide receptor (hNpr1) antagonism - Primary qHTS | AID 1347048, 2019 | hit rate 1.6% among 76,000 | HEK293 hNpr1 GloSensor cGMP, ANP-stimulated luminescence | Potency, µM (titrated, usually from 46.3 µM), without a hit: at the top dose activity change, negative = inhibition, hits mostly inhibitors; calls by dose curve; note: nearly all actives have a fitted effect of over 60% in size
Target sequence (P16066 whole entry, looked up): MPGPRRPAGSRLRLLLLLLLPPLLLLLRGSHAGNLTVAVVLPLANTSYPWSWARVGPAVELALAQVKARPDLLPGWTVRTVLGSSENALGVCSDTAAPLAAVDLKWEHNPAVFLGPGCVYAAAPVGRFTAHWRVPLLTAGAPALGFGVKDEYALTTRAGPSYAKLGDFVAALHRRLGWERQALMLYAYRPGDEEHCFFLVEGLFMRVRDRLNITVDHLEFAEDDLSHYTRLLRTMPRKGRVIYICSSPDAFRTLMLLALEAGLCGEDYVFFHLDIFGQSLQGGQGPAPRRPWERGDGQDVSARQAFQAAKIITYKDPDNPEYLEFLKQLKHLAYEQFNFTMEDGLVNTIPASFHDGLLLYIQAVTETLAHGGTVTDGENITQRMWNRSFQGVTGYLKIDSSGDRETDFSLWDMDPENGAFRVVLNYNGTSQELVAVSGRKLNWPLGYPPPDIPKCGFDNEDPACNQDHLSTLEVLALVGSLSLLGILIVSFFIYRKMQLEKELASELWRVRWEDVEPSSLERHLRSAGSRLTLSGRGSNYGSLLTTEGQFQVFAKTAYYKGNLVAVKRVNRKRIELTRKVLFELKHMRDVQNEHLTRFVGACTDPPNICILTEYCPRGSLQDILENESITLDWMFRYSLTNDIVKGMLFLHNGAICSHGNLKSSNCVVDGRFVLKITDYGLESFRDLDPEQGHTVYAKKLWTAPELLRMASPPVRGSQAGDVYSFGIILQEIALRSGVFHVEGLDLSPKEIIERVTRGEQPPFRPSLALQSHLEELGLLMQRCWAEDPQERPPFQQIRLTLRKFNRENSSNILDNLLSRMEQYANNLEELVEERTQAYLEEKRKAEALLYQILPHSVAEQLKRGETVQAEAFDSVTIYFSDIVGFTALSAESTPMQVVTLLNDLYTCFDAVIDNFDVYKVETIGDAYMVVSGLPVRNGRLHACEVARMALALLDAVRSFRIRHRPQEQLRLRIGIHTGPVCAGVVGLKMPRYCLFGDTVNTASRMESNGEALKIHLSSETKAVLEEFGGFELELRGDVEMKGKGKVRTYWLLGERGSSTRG
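Compound pre-incubated 30 min at room temperature on GloSensor-loaded HEK293 cells stably carrying hNpr1 and the pGS-40F cGMP biosensor. Stimulation uses hNppA at 0.1 nM final; luminescence is taken at baseline and 20 min post-agonist.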
3T3 cytotox: Cytotoxic Profiling in NIH 3T3 Cell Line of Diverse Libraries Using Quantitative High-Throughput Screening; NIH 3T3 viability, CellTiter-Glo ATP luminescence, 48-72 h; Potency, µM (top dose mostly 96.7 µM), for the others: at the top dose activity change, negative = cytotoxicity, most hits filed as inhibitors; hit rate 4.3% among 94,000; AID 1345082, 2018; note: nearly all actives have a fitted effect of over 55% in size
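Viability of NIH 3T3 cells after 48 or 72 hr compound treatment at 37 °C was assessed by CellTiter-Glo, with luminescence imaged following a 10 min room-temperature step.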
Active calls of the source: *; i = inactive; ? = inconclusive; / = no result shown; [ ] = remark or other dose. Unless noted, calls come from the whole dose curve; as a rule, active = well fitted curve in the direction sought with a large enough effect; inconclusive = small, poorly fitted or top-dose-only effect, or another doubt; inactive = no such curve, though single readings can be large; an effect the other way counts as inactive or inconclusive. % is set by controls: 0 for no effect and ±100 for the full control effect; potency is the fitted concentration of half-maximal effect.

SMILES	Luciferase inh	HEK293 tox	NPR1 antag	3T3 cytotox
CCC(=O)N1CCN(c2nc3c(s2)CC(C(=O)Nc2ccc4c(c2)OCO4)CC3)CC1 (centres undefined)	i	14µM*	2%	?
O[C@@H]1C[C@@H](c2nc(-c3ccccc3)no2)N(Cc2ncc[nH]2)C1	22µM*	-8%[172 µM]	3%[70.6 µM]	-10%[174 µM]
Cc1nn(-c2ccccc2)c2c1C(C1CC1)N(C1CCN(Cc3ccc(OC(F)(F)F)cc3)CC1)C2=O (centres undefined)	/	-2%	/	-22%
CNC(=O)c1cc(C)nc2onc(C3CCCN(C(=O)Cc4cccc(Cl)c4)C3)c12 (centres undefined)	/	-7%	/	-22%
Cc1cccc(CC(=O)N2CCCN(S(C)(=O)=O)c3ccccc32)c1	i	-16%	-1%	40µM*
CCC(=O)N1CCc2c(C(=O)NCc3ccccc3F)cccc21	i	-5%	-3%	?
Cn1nccc1-c1ccc2ncn(-c3ccccc3)c(=O)c2n1	?	i	-2%[70.6 µM]	?
O=C(c1ccccc1)N1Cc2ccccc2CC2(CCCCN2CC2CCNC2)C1 (centres undefined)	/	79µM*	/	?
COc1ccc(-c2noc([C@@H]3Cc4nc[nH]c4CN3Cc3cccs3)n2)cc1	71µM*	?	-17%[70.6 µM]	89µM*
CC(C)c1noc(CC2CCN(C(=O)c3ccc(C(C)(C)C)cc3)CC2)n1	i	?	-4%	-27%
COc1ccc(-c2c(C(=O)N3CCN(C(C)=O)CC3)nc3sccn23)cc1	/	i	/	1%
COc1ccc2c(c1)O[C@H]1[C@H](CO)CN([S+](=O)([O-])c3cccs3)[C@@H]21	/	50µM*	/	?
O=C(NC1CCc2ccccc21)C1CCN(C(=O)c2ncn3c2COC(c2ccccc2)C3)CC1 (centres undefined)	40µM*	-7%	-10%	-1%
O=C1NCCCCCCN(C(=O)C2CCC2)[C@H]2C[C@H](c3nc(-c4cccnc4)no3)C[C@@H]12	i	1%	7%	-24%
COc1ccc(S(=O)(=O)N2CCOC[C@H](Oc3ccc(C(F)(F)F)cn3)C2)cc1	i	100µM*	?	?
COc1cccc(C(=O)NC2CCN(c3cc(C(F)(F)F)nc(C)n3)CC2)c1OC	i	?	?	?
Cc1nn(-c2ccccc2[N+](=O)[O-])c(C)c1[C@@H]1C=C[C@@H](NCc2ccco2)C1	i	89µM*	-17%[70.6 µM]	?
O=C(COc1ccccc1)Nc1ccc2c(c1)CN(CCc1ccc(F)cc1)C(=O)CO2	?	?	16µM*	?
C[S+](=O)([O-])N1Cc2ccccc2CC2(CCN(CCc3ccccc3)C2)C1 (centres undefined)	/	?	/	-27%
CN1CCC(NC(=O)C2(C)CN(Cc3ccccc3)Cc3ccc(Nc4ccccc4)nc32)CC1 (centres undefined)	i	18µM*	-3%	16µM*
COc1ccc(-c2noc(-c3cccn3CC(=O)Nc3ccccc3C)n2)cc1F	i	-10%	2%	-1%
CN(C)c1ccc(CN2CCC3(CN[S+](=O)([O-])c4ccccc4N3)C2)cc1 (centres undefined)	i	-17%	-1%	?
COc1ccc(CNC(=O)C2CCN(c3nccc(Nc4ccc(OC)cc4)n3)CC2)cc1	/	45µM*	/	40µM*
O=C(NCc1cccc(F)c1)C1Cn2cccc2C(=O)N1Cc1cccnc1 (centres undefined)	i	-2%	-5%	-8%
O=C(c1nc(-c2ccc(F)cc2)c2ccccn12)N1CCOCC1	i	112µM*	0%[70.6 µM]	-26%[138 µM]
SMILES	Luciferase inh	HEK293 tox	NPR1 antag	3T3 cytotox
COc1cccc(CN2CCCC(N3CCN(c4cccc(C(F)(F)F)c4)CC3)C2)c1O (centres undefined)	i	32µM*	-14%	?
COc1ccc(CNC(=O)C[C@@H]2CCNC[C@@H]2Cc2cc(-c3ccc(C(C)(C)C)cc3)on2)cc1	i	?	2%	25µM*
CN1CCN(Cc2ccc(Nc3ncc(-c4cncnc4)c4c3OCC4)cc2)CC1	i	?	-2%[70.6 µM]	?
Cc1ccc(SC2CCN(C(=O)c3cn(CCc4ccccc4)nn3)CC2)cc1	i	89µM*	-2%	?
O=C(NC1CCN(c2cc(-c3cccs3)[nH]n2)CC1)c1cccc(OC(F)(F)F)c1	i	?	-1%	-70%
COCCNC(=O)Cc1ccc(N(Cc2ccccc2)C(=O)c2ccco2)cc1	i	-1%	7%	-4%
Clc1ccc2nc(N3CCC(NC4CCSC4)CC3)sc2c1 (centres undefined)	35µM*	?	11µM*	-32%
OCC1CNCCC12CCN(Cc1ccc3ccccc3c1)CC2 (centres undefined)	i	28µM*	-4%	45µM*
COc1ccc(Nc2ccnc(N3CCC(C(=O)NCc4ccc(F)cc4)CC3)n2)cc1	/	?	/	40µM*
O=C(c1ccsc1)N1CCC2(CC1)CC(OCC1CC1)CCO2 (centres undefined)	i	12%	0%	-8%
CC(C)NC(=O)CN1CCN(Cc2cc(=O)c3cccc(Cl)c3[nH]2)CC1	i	-17%	-10%	-35%
CCc1nc2c(c(-c3ccc(Cl)cc3)n1)CN(Cc1cccc(F)c1)CC2	i	20µM*	-14%	11µM*
Cn1ncc2c(C(=O)NCc3cccc(Cl)c3)cc(-c3ccc(F)cc3)nc21	/	35µM*	/	?
O=C(NCCc1cccs1)C1CCN(C(=O)c2ncn3c2COC(c2ccc(F)cc2)C3)CC1 (centres undefined)	i	-2%	-2%	i
COc1cccc(-c2ccc(NC(=O)C3CCCN(C(=O)CC(F)(F)F)C3)cc2)c1 (centres undefined)	?	?	16µM*	?
COc1ccccc1-c1ncc2c(n1)OCCN(Cc1ccc(F)cc1F)C2=O	i	-35%[172 µM]	-3%[70.6 µM]	?
COc1ncccc1-c1cnc2[nH]cc(CC(=O)NC(C)C)c2c1	i	?	-16%[70.6 µM]	?
COc1ccc(Nc2ccnc(N3CCN(C(=O)c4cccc(Cl)c4)CC3)n2)cc1	/	28µM*	/	28µM*
O=C1CC(c2ccccc2)N(C(=O)CNC(=O)Cn2c(=O)oc3ccccc32)CCCCCCN1 (centres undefined)	i	-22%	2%	-5%
CC(C)(C)C(=O)N1CCC(C(=O)N2CCC(c3nc4ncccc4[nH]3)CC2)CC1	/	1%	/	-18%
O=C1OC[C@@H]2CCN(Cc3ccc(F)c(F)c3)Cc3ccc(F)cc3N12	i	?	-3%[70.6 µM]	-26%[174 µM]
